According to PubChem BioAssay (NCATS):
Inconclusive results are not listed. Activity calls are given as the source filed them. Calls come from the whole dose curve; as a rule, active = well fitted cell-killing curve with a large enough effect; inconclusive = small, poorly fitted or top-dose-only effect, or effect the other way; inactive = flat fitted curve, though single readings scatter.
% is set by controls: 0 for no effect and ±100 for the full control effect; potency is the fitted concentration of half-maximal effect.

Each molecule was assayed on JEG-3 (assay: Primary qHTS to identify gynecologic anti-cancer compounds using libraries of approved drugs and bioactive compounds (AID 1345084; note: nearly all actives have a fitted effect of over 55% in size)). Settings: Gynecologic cancer cell panel viability, ATPlite luminescence, 48 h; series mostly up to 57.5 µM; activity change, negative = cytotoxicity: at the top concentration.
In short: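 Cells, 1,000 per well, were allowed to settle for 16 h at 37 C before compound addition. Five concentrations were tested for 48 h, and viability was read by ATPlite luminescence after 15 min at room temperature.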
In the case of `CCC(C)(C)C(=O)O[C@H]1C[C@@H](C)C=C2C=C[C@H](C)[C@H](CC[C@@H]3C[C@@H](O)CC(=O)O3)[C@H]21`, the “activity change, negative = cytotoxicity” value is reported as 22.3% (inactive).
`COc1cc(F)c(F)c(Nc2ccc(I)cc2F)c1NS(=O)(=O)C1(C[C@H](O)CO)CC1` was tested, and the “activity change, negative = cytotoxicity” value was -1.51% (inactive).
`Nc1nc2c(ncn2COCCO)c(=O)[nH]1` was tested, and the “activity change, negative = cytotoxicity” value was -0.361% (inactive).
For `COc1cc(Oc2ccnc3cc(OC)c(OC)cc23)ccc1NC(=O)NC(C)c1nccs1` (stereo not given), the “activity change, negative = cytotoxicity” value was 1.43% (inactive).
`Oc1ccc(C2CNCCc3c2cc(O)c(O)c3Cl)cc1` (stereo not given) was tested, and the “activity change, negative = cytotoxicity” value was 9.09% (inactive).
With `NC[C@H](O)c1ccc(O)c(O)c1` the “activity change, negative = cytotoxicity” value was 2.18% (inactive).
In the case of `COc1ccc2nc(S(=O)Cc3ncc(C)c(OC)c3C)[nH]c2c1` (stereo not given), the “activity change, negative = cytotoxicity” value is reported as -23.6% (inactive).
For `CN(C)c1ccc(C2Nc3ccc4ccccc4c3C3=C2C(=O)CC(C)(C)C3)cc1Br` (stereo not given), the “activity change, negative = cytotoxicity” value was -4.9% (inactive).
In the case of `COc1cc2nccc(Oc3ccc(NC(=O)NC4CC4)c(Cl)c3)c2cc1C(N)=O`, the “activity change, negative = cytotoxicity” value is reported as -3.46% (inactive).
`CCc1cc(Nc2nccc(-c3c(-c4ccc(OC)c(C(=O)Nc5c(F)cccc5F)c4)nc4ccccn34)n2)c(OC)cc1N1CCC(N2CCN(S(C)(=O)=O)CC2)CC1` was tested, and the “activity change, negative = cytotoxicity” value was -13% (inactive).
`Cc1oncc1C(=O)Nc1ccc(C(F)(F)F)cc1` was tested, and the Potency was 25.1 µM (active).
With `CN(C)c1ccc(Nc2nc(N)n(C(=O)c3c(F)cccc3F)n2)cc1` the “activity change, negative = cytotoxicity” value was -5.48% (inactive).
For `N[C@@H]1CONC1=O`, the “activity change, negative = cytotoxicity” value was -3.66% (inactive).
For `CCOC(=O)C1=C[C@]2(CC)CCCN3CCc4c(n1c1ccccc41)[C@@H]32`, the “activity change, negative = cytotoxicity” value was 12.4% (inactive).
With `CCn1cc(C(=O)O)c(=O)c2cc(F)c(N3CCNC(C)C3)c(F)c21` (stereo not given) the “activity change, negative = cytotoxicity” value was 4.61% (inactive).
